Hits are enriched below; roughly 2% of the tested compounds scored in any of these assays.
Shn3 3UTR inh: inhibitors of Schnurri-3 3'UTR reporter in osteoblasts | inhibition, % at 12.5 µM | Clone20 osteoblast Shn3 3'UTR firefly luciferase, 24 h | 360,000 compounds, 0.52% hits;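 active means mean inhibition of at least 75% with every replicate also reaching 75%; inconclusive means mean inhibition at least 75% but some replicate below; inactive means mean inhibition below 75%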;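 further: 0% = median of neutral control wells and 100% = pilot-screen positive control compound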
CF NFkB block: inhibitors of cystic fibrosis induced NF-kB; KKLEB NF-kB-GFP reporter, PAF-induced, GFP fluorescence overnight; inhibition, % at 5 µM; 360,000 compounds, 0.86% hits; AID 588850;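 active means at least 50% inhibition at 5 µM, scaled per plate between neutral and stimulator controls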;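 further: PAF is a Pseudomonas aeruginosa culture filtrate used as stimulus; plate controls were PAF-stimulated DMSO wells for no effect and unstimulated DMSO wells for full effect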
LGR2 inh: inhibitors of bursicon-induced Drosophila LGR2 receptor cAMP signaling; inhibition, % at 9.99 µM; HEK293 LGR2, CRE-luciferase, bursicon-stimulated, 4 h; 380,000 compounds, 0.35% hits;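 active means drop in luminescence signal, shown as inhibition above about 50% in the replicate tests, limit read from the data, passing the limit was not always enough; inconclusive means probably only some replicates passing the limit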;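 further: agonist challenge used bursicon conditioned medium at about half maximal strength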
EWS-Fli block: blocks EWS/Fli oncoprotein-driven transcription. A673 NR0B1-luciferase reporter, viability-normalised. inhibition, % at 12.6 µM. 350,000 compounds, 0.67% hits;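 active means mean inhibition of at least 50% after viability correction, with every replicate also passing that limit; inconclusive means mean reaches 50% but only one of two replicates passes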;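 further: firefly luciferase signal divided by Alamar Blue viability fluorescence both relative to DMSO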
KKLEB tox: counter-screen for CF NF-kB inhibitors: cytotoxicity. KKLEB CF airway cells viability, ATPlite luminescence, overnight; active compounds read low; cells stimulated with P. aeruginosa culture filtrate. activity change (cytotoxicity), % at 5 µM. 360,000 compounds, 0.36% hits;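 active means corrected activity change at or below -50% at 5 µM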
PAX8 reporter: PAX8 transcriptional activity inhibition; RMG-I TPO-luciferase reporter, SteadyGlo, 24 h; AID 652154; 360,000 compounds, 1.2% hits; inhibition, % at 12.6 µM;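 active means mean replicate inhibition at least 60% with every replicate also reaching 60%; inconclusive means only one of the two criteria is met; inactive means mean below 60% and not all replicates reaching 60%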;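 further: luciferase light reporting Pax8 driven TPO promoter activity; plate controls were median of neutral control wells for no effect and mitoxantrone controls for full effect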
Active calls of the source: *; ? = inconclusive; . = no result shown.

SMILES | Shn3 3UTR inh | CF NFkB block | LGR2 inh | EWS-Fli block | KKLEB tox | PAX8 reporter
Cc1ccc(-c2ccc(=O)n(CCC(=O)N3CCN(Cc4ccccc4)CC3)n2)cc1 | -27.9 | -1.7 | 2.0 | 2.6 | -8.4 | 14.0
Cc1ccc(S(=O)(=O)Nc2ccc3c(c2)C(=O)N([C@@H](C)CO)C[C@@H](C)[C@@H](CN(C)S(=O)(=O)c2ccc(C)cc2)OCCCC[C@@H](C)O3)cc1 | . | . | 12.7 | -0.3 | . | 66.5*
C[C@@H]1CN([C@H](C)CO)C(=O)c2cc(N(C)C)ccc2O[C@@H]1CN(C)S(=O)(=O)c1cccs1 | . | . | -0.7 | -1.6 | . | 8.3
CCOC(=O)CCS(=O)(=O)c1nc(-c2ccccc2)cc(C(F)(F)F)n1 | 97.6* | 85.6* | . | . | -77.4* | .
C[C@H]1CN([C@@H](C)CO)C(=O)Cc2cc(NC(=O)Nc3ccc4c(c3)OCO4)ccc2O[C@H]1CN(C)Cc1ccc(Cl)c(Cl)c1 | . | . | 4.4 | -8.1 | . | 6.1
C[C@@H]1CCCCO[C@@H](CN(C)CC2CCCCC2)[C@@H](C)CN([C@H](C)CO)C(=O)c2cc(NC(=O)Nc3ccc(C(F)(F)F)cc3)ccc2O1 | . | . | -10.7 | -11.3 | . | -20.7
Oc1c(I)cc(Cl)c2cccnc12 | -7.5 | 7.4 | . | 16.4 | -10.7 | 78.7*
CCCN1CCc2c(sc(NC(=O)c3ccc(S(=O)(=O)N4CCCC4)cc3)c2C(N)=O)C1 | 11.6 | -1.4 | -9.4 | . | 10.5 | 10.8
CCCCC(=O)NC(c1ccc(OC)cc1)c1ccc2cccnc2c1O (stereo unspecified) | 90.6* | -44.1 | 10.8 | 11.3 | 5.1 | 70.9*
O=C(Nc1ccc2oc(-c3ccncc3)nc2c1)c1ccc([N+](=O)[O-])o1 | ? | 48.5 | -5.3 | 61.9* | -19.9 | 31.9
CCN1CCN(C(=O)/C=C/c2ccc(C(C)C)cc2)CC1 | 0.1 | 3.7 | -2.5 | -2.6 | -0.6 | 9.2
CNC[C@H](Cc1ccccc1)NC[C@@H](Cc1cccc2ccccc12)NCCc1ccc(C)cc1 | 5.9 | 43.4 | 4.0 | 46.5 | -50.2* | 4.8
Cc1cc2cc(CN(CC3CCCO3)C(=S)Nc3ccccc3)c(=O)[nH]c2cc1C (stereo unspecified) | 90.3* | 3.7 | -14.1 | 30.7 | -4.9 | 7.0
Cc1ccc(S(=O)(=O)Nc2ccc3c(c2)C(=O)N([C@H](C)CO)C[C@@H](C)[C@@H](CN(C)C(=O)Nc2ccc4c(c2)OCO4)O3)cc1 | . | . | -13.1 | -3.0 | . | -24.1
O=S(=O)(c1ccccc1F)N1CC[C@@H]2[C@H](CO)Nc3ccc(C4=CCCCC4)cc3[C@@H]21 | . | . | -8.9 | -4.2 | . | 89.5*
COCC#Cc1cnc2c(c1)C(=O)N([C@H](C)CO)C[C@H](C)[C@H](CN(C)C(=O)Cc1ccncc1)O2 | . | . | 7.5 | -3.9 | . | .
CC=Cc1ccc2n(c1=O)C[C@H]1[C@H](CO)[C@@H](C(=O)NC3Cc4ccccc4C3)N(CC)[C@@H]21 (mixture of isomers) | . | . | -4.0 | 2.5 | . | .
O=C1[C@@H]2[C@@H](CC(COc3ccccc3)=C([C@H](O)c3ccccc3)[C@@H]2CO)C(=O)N1Cc1ccccc1 | . | . | . | -1.9 | . | 2.5
Cc1cnc(NC(=O)c2ccc(OCC3CCCO3)cc2)s1 (stereo unspecified) | 26.3 | 16.5 | 86.9* | 63.5* | -42.3 | 24.2
CCCC(=O)NC1=C(Cl)C(=O)c2ccccc2C1=O | 90.5* | 17.4 | 10.2 | 26.8 | 15.6 | 103.0*
C[C@H]1CN([C@@H](C)CO)S(=O)(=O)c2ccc(C#CC3CCCC3)cc2O[C@H]1CN(C)Cc1cncnc1 | . | . | -2.4 | 52.4* | . | -11.3
Cc1nn(-c2ccccc2)c(N2CCCC2)c1/C=N/NC(=O)c1ccccc1O | -6.6 | 16.0 | 11.7 | . | -8.3 | -1.5
Cc1noc(C)c1S(=O)(=O)Nc1ccc2c(c1)C(=O)N([C@H](C)CO)C[C@@H](C)[C@H](CN(C)Cc1ccc(Cl)c(Cl)c1)OCCCC[C@@H](C)O2 | . | . | 10.0 | 22.0 | . | 74.7*
CC(C)CCCCCCCCCCCCC(=O)NCC(=O)NC1C(O)C(O)C(Nc2ncnc3nc[nH]c23)OC1C(O)CO (stereo unspecified) | 97.1* | 90.4* | . | . | -34.4 | .
C[C@@H]1CN([C@@H](C)CO)S(=O)(=O)c2ccc(C#CC3CC3)cc2O[C@H]1CN(C)C(=O)c1cccnc1 | . | . | -22.7 | -10.4 | . | .
COc1ccc(NC(=O)Nc2ccc3c(c2)[C@H]2C[C@H](CC(=O)NCCc4ccccc4)O[C@H](CO)[C@H]2O3)cc1 | . | . | -9.6 | 7.6 | . | 25.9
Cc1ccc(C(=O)Nc2nnc(NC(=S)Nc3ccccc3)s2)cc1 | -22.5 | 65.3* | -10.5 | -56.3 | -2.5 | -42.6

Screening data as filed in PubChem.
